Measurements taken from the supplement of paper PMC10338343.
± gives the standard deviation.

Key:
[1] = system: MILI (PIWIL2) piRISC loaded with piRNA #1 (26 nt); assay: pre-steady-state target cleavage rate (min^-1); guide: piRNA #1 5'p-UGAGGUAGUAGGUUGUAUAGUAUCCA; higher = faster piRNA-guided slicing of the target; conditions: auxiliary factor: 500 nM mouse GTSF1;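 further: 1 nM active piRISC with 0.1 nM target library at 33 °C single turnover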
In short: (§1)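 Active affinity-purified piRISC carrying one synthetic guide (1 nM) was mixed with a transcribed, DNA-blocked target RNA library […] in HEPES–potassium acetate buffer at 33 °C for 0–8 or 0–960 min, with or without 500 nM GTSF1 partner protein. Uncleaved targets were then sequenced and normalised to depth and to weakly complementary targets. Three trials were pooled, and k3 was capped at 0.0001 min^-1. A burst-and-steady-state fit was applied to obtain the pre-steady-state cleavage rate.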

[2] = system: EfPiwi piRISC loaded with piRNA #1 (26 nt); assay: pre-steady-state target cleavage rate (min^-1); auxiliary factor: 500 nM Ephydatia muelleri Gtsf1; guide: piRNA #1 5'p-UGAGGUAGUAGGUUGUAUAGUAUCCA; MIWI and MILI are mouse PIWI proteins and EfPiwi is from a freshwater sponge; tags in brackets are library labels; higher = faster piRNA-guided slicing of the target
In short: as §1

| Sequence | pre-steady-state target cleavage rate [1] | pre-steady-state target cleavage rate [2] |
| --- | --- | --- |
| GGAGACCAUACUAUACAACCUAUUACCUCA | 0.234 ± 0.019 | 0.0186 ± 0.0067 |
| GGAGACCUAACUAUACAACCUACUAUCUCA | 0.0721 ± 0.017 | 0.0057 ± 0.003 |
| GGAGUGGAUACUAUACAACCUACUACCCUCA | 0.104 ± 0.013 | 0.00587 ± 0.002 |
| GGAGACGAUACUAUUCAACCUACUAGCUCA | 0.0651 ± 0.01 | 0.0042 ± 0.002 |
| GGAGACCAAUGUAUACAACCUACUACCUCA | 0.0592 ± 0.01 | 0.0133 ± 0.0056 |
| GGAGACGAUACUAUACGACCUACUACCUCA | 0.0963 ± 0.012 | 0.0807 ± 0.028 |
| GGAGACCUAUGUUAUACAACCUACUACCUCA | 0.104 ± 0.01 | 0.0122 ± 0.0063 |
| GGAGACGAUUCUAUACAACCUUCUACCUCA | 0.0216 ± 0.0072 | 0.00518 ± 0.0027 |
| GGAGUGGAUACAAUACAACCUAGUACCUCA | 0.0718 ± 0.013 | 0.00305 ± 0.0021 |
| GGAGACGAUACUAUACAUGCUACUACCUCA | 0.115 ± 0.01 | 0.00483 ± 0.0015 |
| GGAGAGGAUACUUUACAACCUACUACGUCA | 0.0429 ± 0.0069 | 0.00296 ± 0.0023 |
| GGAGACCUAUGCAUACAACCUACUACCUCA | 0.0358 ± 0.0081 | 0.0042 ± 0.0037 |
| GGAGACCUAACUAUACAACCUACUACUCUCA | 0.208 ± 0.028 | 0.00491 ± 0.0044 |
| GGAGACGAUACUAUACAACCUACGACCUCA | 0.146 ± 0.019 | 0.00449 ± 0.0018 |
| GGAGACCUUACUAUACAACCUACUACCUCC [g2:g22:cont:t1C] | 0.172 ± 0.017 | 0.0065 ± 0.0027 |
| GGAGACGAUACUAUACAACCUACUGCCUCA | 0.11 ± 0.015 | 0.00691 ± 0.0024 |
| GGAGAAGAUACUAUACAACCUACUACCUCA | 0.22 ± 0.016 | 0.0965 ± 0.035 |
| GGAGACCUAUCUAUACAACCUACUACCGCA | 0.174 ± 0.021 | 0.0051 ± 0.0049 |
| GGAGACCAUACUAUACAACCUACUACCUCA [g2:g23:cont:t1A] | 0.178 ± 0.023 | 0.0141 ± 0.0046 |
| GGAGUGGAAACUAUACAACCUACUACCACA | 0.129 ± 0.018 | 0.00336 ± 0.0029 |

| Sequence | pre-steady-state target cleavage rate [1] | pre-steady-state target cleavage rate [2] |
| --- | --- | --- |
| GGAGACCAUAGUAAACAACCUACUACCUCA | 0.0682 ± 0.009 | 0.00482 ± 0.0034 |
| GGAGUGGAUACUCAUACAACCUACUACCUCA | 0.161 ± 0.012 | 0.0153 ± 0.0069 |
| GGAGUGGAUACUAUACAACCUACUACCCA | 0.0544 ± 0.013 | 0.00631 ± 0.0022 |
| GGAGACGAUUCUAUACAACCUACUACCUCA | 0.209 ± 0.013 | 0.0774 ± 0.03 |
| GGAGACGAUACUAUUCAACCUACUACCUGA | 0.105 ± 0.017 | 0.00421 ± 0.0019 |
| GGAGAGCAUACUAUACAACCAACUACCUCA | 0.00634 ± 0.0024 | 0.00434 ± 0.0022 |
| GGAGUGGAUACUAUACAUCCUAGUACCUCA | 0.103 ± 0.019 | 0.00411 ± 0.0015 |
| GGAGACCUAUCUACACAACCUACUACCUCA | 0.072 ± 0.0099 | 0.00358 ± 0.0034 |
| GGAGACGAUACUAUACUACCUACUACCACA | 0.209 ± 0.016 | 0.00202 ± 0.0018 |
| GGAGUGGCAUACUAUACAACCUACUACCUCA | 0.204 ± 0.015 | 0.101 ± 0.029 |
| GGAGUGGGUACUAUACAACCUACUACCUCA | 0.148 ± 0.01 | 0.00924 ± 0.0037 |
| GGAGAGGAUACUAUACAACCUGCUACCUCA | 0.066 ± 0.0089 | 0.114 ± 0.043 |
| GGAGACCUAUGUAAUACAACCUACUACCUCA | 0.0179 ± 0.0049 | 0.00412 ± 0.0028 |
| GGAGUGGUUACUAUACAACCUACUACCACA | 0.0961 ± 0.0098 | 0.00384 ± 0.0022 |
| GGAGUGGAUACUAUACAAGCUACAACCUCA | 0.142 ± 0.014 | 0.00371 ± 0.0018 |
| GGAGAGGAUACUAUACAAGGUACUACCUCA | 0.0284 ± 0.0051 | 0.00404 ± 0.0023 |
| GGAGUCGAUACUAUACAACCUACUACGUCA | 0.0797 ± 0.0078 | 0.00643 ± 0.0028 |
| GGAGUGGAUACUAUACAACCUACUAGCUCA | 0.0481 ± 0.0088 | 0.00429 ± 0.0016 |
| GGAGAGGUUACUAUACAACCUACUUCCUCA | 0.00348 ± 0.0029 | 0.0033 ± 0.002 |
| GGAGACCUAACUAUACAAGCUACUACCUCA | 0.206 ± 0.02 | 0.00482 ± 0.0028 |

| Sequence | pre-steady-state target cleavage rate [1] | pre-steady-state target cleavage rate [2] |
| --- | --- | --- |
| GGAGACGAAACUAUACAACCUACUACGUCA | 0.0713 ± 0.022 | 0.00245 ± 0.0024 |
| GGAGACGAUACUAUACAACCUACUGACCUCA | 0.118 ± 0.015 | 0.00338 ± 0.0017 |
| GGAGUGGAUACUAUGCAACCUACUACCUCA | 0.192 ± 0.009 | 0.09 ± 0.035 |
| GGAGAGGAUACUAUACAUCCUUCUACCUCA | 0.0216 ± 0.0041 | 0.00362 ± 0.0026 |
| GGAGUGGAUACGUAUACAACCUACUACCUCA | 0.111 ± 0.0099 | 0.082 ± 0.03 |
| GGAGACCAUACUAUACAACCUACUACGAGA | 0.0759 ± 0.019 | 0.00579 ± 0.0027 |
| GGAGUGGAUACUAUACAACCUACUACCUCC [g2:g26:cont:t1C] | 0.188 ± 0.0099 | 0.105 ± 0.037 |
| GGAGACCAUACUAUACAACCUACUUGGAGA [g7:g23:cont:t1A] | 0.00469 ± 0.0036 | 0.00547 ± 0.0034 |
| GGAGAGGAUACUAUACAACCUACUACGAGA | 0.00764 ± 0.0034 | 0.00374 ± 0.0018 |
| GGAGACGAUACUAUACAACCUACUACCCA | 0.107 ± 0.024 | 0.00543 ± 0.0019 |
| GGAGACGAUACUAUACAUCCUAGUACCUCA | 0.0834 ± 0.019 | 0.0031 ± 0.001 |
| GGAGACGAUAGUAUACAACCUACAACCUCA | 0.106 ± 0.011 | 0.00195 ± 0.0018 |
| GGAGAGGAUACUAACAACCUACUACCUCA | 0.181 ± 0.013 | 0.00812 ± 0.0046 |
| GGAGACCUAACUAUACAACCUACAACCUGA | 0.00865 ± 0.0074 | 0.00402 ± 0.0029 |
| GGAGACGAUACUAUACAACCUACCUACCUCA | 0.131 ± 0.011 | 0.00485 ± 0.002 |
| GGAGACCUAUCUAUACAACCUACUACGAGA | 0.0633 ± 0.017 | 0.00279 ± 0.0027 |
| GGAGUGGAUACUAUUCAACCUAGUACCUCA | 0.0485 ± 0.0085 | 0.00286 ± 0.0013 |
| GGAGACGAUACUAUACAACCUACUAGCCUCA | 0.159 ± 0.021 | 0.00485 ± 0.002 |
| GGAGACCUAACCUAUACAACCUACUACCUCA | 0.107 ± 0.056 | 0.0868 ± 0.028 |
| GGAGACCAUUCUAAACAACCUACUACCUCA | 0.0936 ± 0.012 | 0.00894 ± 0.0049 |
